Screening results as filed in PubChem.
DT40 TDP1 CPT: DT40-hTDP1 cell growth loss with CPT; chicken DT40 Tdp1-/-;hTDP1 cells + 20 nM CPT, ATP luminescence, 48 h; Potency, µM (top dose mostly 46.2 µM), inactives show at the highest dose activity change, negative = growth inhibition, most hits filed as inhibitors; actives 12% (n = 420,000); also: potency is read from the fitted curve at half-maximal effect; nearly all actives have a fitted effect of over 55% in size
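Chicken DT40 Tdp1-/- cells stably complemented with human TDP1 were seeded at 400 cells/well in medium containing 20 nM camptothecin, exposed to pin-transferred compounds, and grown at 37 °C for at least 48 hr. Viability was read as ATP luminescence.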
VP16 counter: Gal4-VP16 reporter inhibition counter-screen; Drosophila S2 Gal4-VP16 UAS-luciferase, luminescence, 20 h; Potency, µM (titrated, usually from 53.6 µM), without a hit: at the top dose activity, negative = inhibition, actives largely listed as inhibitors; actives 3.5% (n = 310,000); AID 2546;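 also: Gal4-VP16 expression switched on by copper sulfate through the metallothionein promoter; potency is read from the fitted curve at half-maximal effect; nearly all actives have a fitted effect of over 50% in size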
DT40 TDP1 no CPT: qHTS for Inhibitors of human tyrosyl-DNA phosphodiesterase 1 (TDP1): qHTS in cells in absence of CPT; DT40 Tdp1-/- hTDP1 cells, no CPT, ATP luminescence, 48 h; Potency, µM (doses to about 46.2 µM), for inactives: top-dose activity change, negative = growth inhibition, actives largely listed as inhibitors; actives 15% (n = 420,000); also: potency is read from the fitted curve at half-maximal effect; nearly all actives have a fitted effect of over 55% in size
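Cells were dispensed at 400 per well, compounds added by pin tool, plates incubated ≥48 hr at 37 °C, then CellTiter-Glo added for 30 min at room temperature before luminescence reading. Line: DT40 Tdp1-/- complemented with hTDP1; camptothecin omitted.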
LDHA inh: blocks human lactate dehydrogenase A; purified LDHA, NADH/diaphorase-resazurin fluorescence; stronger effect = lower value; actives 0.15% (n = 480,000); AID 1347041; activity change, % (values are at about 110 or 230 µM); in the data active = activity change below about -30%; inconclusive = mostly about -25% to -30%;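 also: plate controls were DMSO wells for no effect and wells without enzyme for full effect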
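LDH5 2 nM; NADH 0.06 mM, pyruvate 0.2 mM; 200 mM Tris pH 7.4, EDTA, Tween-20; 5 min RT. Detection: diaphorase 0.133 mg/mL + resazurin 37 µM, fluorescence ex540/em590 at 0 and 20 min; normalized to enzyme-free and DMSO wells.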
IL1B secr inh: inhibitors of inflammasome signaling (IL-1 beta secretion) | THP-1 LPS/ATP IL-1B secretion, AlphaLISA, 16 h; stronger effect = lower value | activity change, % at 57.5 µM | actives 4.7% (n = 360,000) | AID 743279; in the data active = activity change below about -50%; inconclusive = mostly about -30% to -49%
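Secreted IL-1B measured by AlphaLISA bead assay after 16 h compound exposure of THP-1 cells; compounds (final up to 57.5 uM) added 1 h before LPS (250 ng/mL) and ATP (1.25 mM) stimulation; lower signal means less secretion.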
RORg inh: inhibitors of mouse ROR gamma transcriptional activity; Drosophila S2 Gal4-RORgamma UAS-luciferase reporter, 20 h; actives 5.4% (n = 310,000); Potency, µM (doses to about 53.6 µM), without a hit: at the highest dose activity change, negative = inhibition, hits mostly inhibitors; P51450; also: potency is read from the fitted curve at half-maximal effect; nearly all actives have a fitted effect of over 60% in size
Target sequence (P51450 whole entry, looked up, the tested form may be a part): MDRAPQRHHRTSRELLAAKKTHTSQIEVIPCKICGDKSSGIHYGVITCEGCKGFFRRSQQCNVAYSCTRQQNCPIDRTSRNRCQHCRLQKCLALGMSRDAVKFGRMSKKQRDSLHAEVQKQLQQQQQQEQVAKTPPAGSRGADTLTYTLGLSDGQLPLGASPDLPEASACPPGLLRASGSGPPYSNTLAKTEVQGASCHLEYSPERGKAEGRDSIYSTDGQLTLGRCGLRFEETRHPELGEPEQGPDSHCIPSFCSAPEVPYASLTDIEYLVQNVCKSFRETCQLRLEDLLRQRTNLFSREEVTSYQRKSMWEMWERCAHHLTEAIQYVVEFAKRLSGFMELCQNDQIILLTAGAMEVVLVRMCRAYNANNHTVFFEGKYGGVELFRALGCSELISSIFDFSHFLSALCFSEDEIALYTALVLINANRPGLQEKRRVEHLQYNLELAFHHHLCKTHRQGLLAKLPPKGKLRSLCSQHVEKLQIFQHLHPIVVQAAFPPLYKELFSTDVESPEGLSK
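A Gal4/UAS one-hybrid system in insect cells: metallothionein-promoter Gal4–ROR gamma fusion plus Photinus luciferase reporter. Copper sulfate 700 uM final, 20 hr ambient incubation, luminescent detection after 10 min with reagent.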
Numbers without * were called inactive; ? = inconclusive; . = not tested or not shown. This is a sample that favours compounds with a hit; in the whole collection about 18% have one here. Unless noted, calls follow the shape of the dose curve; as a rule, active = well fitted curve in the direction sought with a large enough effect; inconclusive = small, poorly fitted or top-dose-only effect, or another doubt; inactive = no such curve, though single readings can be large; an effect the other way counts as inactive or inconclusive. Unless noted, % is scaled to controls: 0 for no effect and ±100 for the full control effect.

SMILES | DT40 TDP1 CPT | VP16 counter | DT40 TDP1 no CPT | LDHA inh | IL1B secr inh | RORg inh
Cc1ccc(-n2ncc3c(=O)n(-c4ccc(C)c(C)c4)c(C)nc32)cc1 | ? | ? | 18µM* | -5 | 0 | 1%
CCCNC(=O)CCc1nc(-c2ccccc2)c(-c2ccccc2)o1 | . | . | . | -6 | . | .
CCCCC(=O)OCc1nc2ccccc2s1 | ? | 5% | -9% | 3 | 23 | ?
Cc1ccccc1NC(=O)c1cccc2c(=O)c(C)c(-c3ccccc3)oc12 | . | . | . | -3 | . | .
CNCc1ccc(-c2cc(Cl)ccc2Cl)o1 | . | . | . | -6 | . | .
Cc1sc(-n2c(C)cc(/C=N/O)c2C)c(C(=O)O)c1C | . | . | . | -24 | . | .
c1csc(-c2noc(CN3CCCC3c3ccsc3)n2)c1 (stereo unspecified) | . | . | . | -4 | . | .
COc1cc(OC)c(C(=O)/C=C/c2ccc(OCc3ccccc3)c(OC)c2)c(OC)c1 | 23µM* | 0% | 23µM* | 0 | -90* | ?
CCC(C)Cc1nc(N)c(C#N)c(-c2ccccc2)c1C (stereo unspecified) | . | . | . | 2 | . | .
C=CCN(CC=C)S(=O)(=O)c1ccc(NC(=S)NC(=O)/C=C/c2ccc(C)cc2)cc1 | ? | ? | ? | -7 | -2 | 10µM*
COCc1cc(C)nc(SCC(=O)Nc2nc(C)cs2)c1C#N | ? | -8% | 16µM* | -3 | -8 | -3%
O=C(COC(=O)CNC(=O)c1ccc([N+](=O)[O-])o1)Nc1ncc(Cl)cc1Cl | ? | . | -7% | 7 | -92* | .
C=CCNC(=O)c1cc(-c2ccc(OC)cc2)nc2ccc(C(C)C)cc12 | . | . | . | 7 | . | .
COc1ccc(C(=O)Sc2ccc(Cl)cc2)cc1 | . | . | . | -24 | . | .
CN(CCO)C(=O)COc1cc(O)c2c(=O)cc(-c3ccccc3)oc2c1 | . | . | . | 5 | . | .
CCc1cccc(CC)c1NC(=O)c1ccccc1SC | . | . | . | -2 | . | .
COc1ccccc1NC(=O)Cn1nc(-c2ccc(C)c(S(=O)(=O)N3CCOCC3)c2)ccc1=O | . | . | . | -2 | . | .
CC(C)c1cc(C(=O)NC(C2CC2)C2CC2)c2cnn(C(C)C)c2n1 | . | . | . | -3 | . | .
O=C(OCc1coc(-c2cccs2)n1)c1ccc2c(c1)OCCCO2 | . | . | . | 4 | . | .
CCN(CC)c1ccc2c(-c3ccc(S(=O)(=O)O)cc3S(=O)(=O)[O-])c3ccc(=[N+](CC)CC)cc-3oc2c1 | ? | ? | 7.3µM* | -232* | 28 | -34%
FC(F)(F)c1nc2ccccc2n1Cc1nnc2n1N=C(c1ccc(Cl)cc1)CS2 | . | . | . | -1 | . | .
O=C(CN1CCN(CC(=O)Nc2ccc3c(c2)OC2(CCCCC2)O3)CC1)Nc1cccc(F)c1 | 23µM* | . | 16µM* | 9 | . | .
COc1cc(SC)ccc1C(=O)OCC(=O)Nc1cc(C)ccc1C | . | . | . | -3 | . | .
CCCCCCCCCC(=O)N/N=C(\C)c1cccnc1 | ? | ? | ? | 3 | 2 | ?
CCOc1cc2c(cc1CNC(=O)c1cc(S(N)(=O)=O)ccc1Br)OC(C)C2 (stereo unspecified) | . | . | . | -3 | . | .
SMILES | DT40 TDP1 CPT | VP16 counter | DT40 TDP1 no CPT | LDHA inh | IL1B secr inh | RORg inh
N=c1c(S(=O)(=O)c2ccccc2)cc2c(=O)n3ccccc3nc2n1C1CCCC1 | -2% | -11% | ? | -4 | 9 | ?
O=C(CCn1c(=O)c2cccn2c2ccc(F)cc21)NCCc1ccc(Cl)cc1 | ? | . | 15µM* | 1 | . | .
Cc1ccc(C)c(NC(=O)/C(C#N)=C/c2cn(CC(=O)NCc3ccco3)c3ccccc23)c1 | 16µM* | ? | ? | -6 | 16 | ?
Cc1sc2ncnc(SCC(=O)NC(C)C(C)C)c2c1C (stereo unspecified) | 16µM* | -11% | 16µM* | 1 | -10 | -6%
COc1ccc(C(=O)N2c3ccccc3C(C)(c3ccc(Cl)cc3)CC2(C)C)cc1 (stereo unspecified) | ? | . | 16µM* | 0 | . | .
CC(C)CN(C(=O)COC(=O)c1cc2ccccc2cc1O)c1c(N)n(Cc2ccccc2)c(=O)[nH]c1=O | ? | . | ? | 2 | -54* | .
CN1CCN(CCC(=O)N2c3ccccc3Sc3ccc(Cl)cc32)CC1 | ? | -7% | ? | 0 | -28 | ?
Cc1ccccc1NCc1nc2ccccc2n1CCOc1ccccc1 | ? | . | ? | -2 | . | .
CCCC(C)NC(=O)CN(c1ccccc1OC)S(C)(=O)=O (stereo unspecified) | . | . | . | 3 | . | .
NC(=O)NC(=O)COC(=O)CCCSc1nc2ccccc2s1 | -1% | 8.9µM* | 18% | 2 | 80 | 11µM*
CCOc1cc(/C=N/NC(=O)c2nn(C)cc2Br)ccc1OCc1ccccc1 | 15µM* | -18% | 10µM* | -2 | 28 | 38%
